Experimental data: PubChem BioAssay

assay: compound effects on hepatocellular carcinoma cell viability – HepG2, calcein-AM fluorescence, 48 h, basal, profiling panel (AID 1164); settings: higher = more signal
Also: test concentration not given here.

Compound	z-score
COC(=O)[C@H](CCSC)NC(=O)CC=C[C@@H](C)CO	0.0826
CC(CCN1CCc2nc(-c3ccccc3)c(-c3ccccc3)cc2C1)=NO[C@@H](C)c1cc(-c2c(C)cc(C)cc2C)no1	0.321
CCOC(=O)[C@H](CC(C)C)NC(=O)CCC1CC(OC(=O)NCc2ccc3c(c2)OCO3)CC2(CCCC(COC(=O)NCCc3ccc(Cl)cc3)O2)O1 (stereo partly specified)	0.0309
CN1CCc2nc(-c3ccccc3)c(-c3ccccc3)cc2C1	0.135
CC(C)CON=C1C[C@@H](O)[C@@H](O)[C@@H]2[C@@H]3C(=O)N([C@@H](C)c4ccccc4)C(=O)[C@@H]3CC[C@@H]12	-0.829
CC(CCC(=O)OC[C@H]1O[C@H](C#Cc2ccccc2)C=C[C@@H]1Oc1ccc(C)cc1)=NOC[C@@H](C)[C@H](OCc1ccccc1)C(C)C	-0.489
CC1(C)O[C@H]2OC([C@H](O)CON3C(=O)c4ccccc4C3=O)[C@H](O)[C@H]2O1 (stereo partly specified)	0.0029
C#CCCCON=C1C[C@@H](O)[C@@H](O)[C@@H]2[C@@H]3C(=O)N(CC)C(=O)[C@@H]3CC[C@H]12	0.0801
CCCC[C@H]1CN2[C@@H](CC[C@@H](C)[C@@H]2c2ccc(Br)cc2)C(=O)O1	-0.189
C[C@@H]1CC[C@H]2C(=O)O[C@@H](CN=[N+]=[N-])CN2[C@H]1c1ccc(Br)cc1	-4.54
CCOC(=O)[C@H](CC(C)C)NC(=O)CCC1CC(OC(=O)NCc2ccc3c(c2)OCO3)CC2(CCCC(COC(=O)NCCc3ccccc3OC)O2)O1 (stereo partly specified)	0.0138
CCCNC(=O)OC[C@H]1O[C@H](CCON=C2C[C@@H](O)[C@@H](O)[C@@H]3[C@@H]4C(=O)N(CC)C(=O)[C@@H]4CC[C@@H]23)C=C[C@@H]1Oc1ccc(OC)cc1	-0.652
COCOc1ccc(Br)cc1C(=O)C=Cc1ccc2c(c1)OCO2	-2.2

assay: compound effects on multiple myeloma cell viability – MM1S, calcein-AM fluorescence, 48 h, basal, profiling panel (AID 1165); settings: higher = more signal;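 also: viability of MM1S multiple myeloma cells under basal unstimulated conditions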

Compound	z-score
CO[C@H]1COC(=O)CCC[C@H](C)[C@H](OC)COC(=O)CC=C[C@@H]1C	-0.469
CCO[C@H](c1cc(OC)cc([N+](=O)[O-])c1OC)[C@H](C)[C@@H](OC)[C@H](C)C=CCC(=O)OC	0.0601
O=C1[C@H]2[C@H]3[C@H](O)[C@H](O)CC(=NOC[C@@H](O)COCc4ccco4)[C@@H]3CC[C@H]2C(=O)N1Cc1ccccc1	0.727
COC(=O)CC=C[C@@H](C)[C@@H](C=NOC[C@@H](O)COCc1ccco1)OC	0.195
C[C@@H](c1ccccc1)N1C(=O)[C@H]2[C@H]3[C@H](O)[C@H](O)CC(=NNC(=O)OCc4ccccc4)[C@@H]3CC[C@H]2C1=O	0.399
CCOC(=O)[C@H](Cc1ccccc1)NC(=O)CCC1CC(OC(=O)NCc2ccc3c(c2)OCO3)CC2(CCCC(COC(=O)NCCOC)O2)O1 (stereo partly specified)	1.05
CCOC(=O)CCN1C(=O)[C@H]2[C@H]3[C@H](O)[C@H](O)CC(=NNC(=O)OCc4ccccc4)[C@H]3CC[C@H]2C1=O	0.357
COc1ccc(O[C@H]2C=C[C@@H](c3ccccc3)O[C@@H]2COC(=O)CCC(C)=NOC[C@@H](O)COCc2ccco2)cc1	-1.89
CCCCOC(OCCCC)C(O)CSc1ccc2ccccc2c1 (stereo unspecified)	-2.77
CC(C)CON=C1C[C@@H](O)[C@@H](O)[C@@H]2[C@@H]3C(=O)N(Cc4ccc5c(c4)OCO5)C(=O)[C@@H]3CC[C@@H]12	0.828
COC(=O)[C@H](C)NC(=O)CCC1CC(OC(=O)NCCc2ccc(F)cc2)CC2(CCCC(COC(=O)NCCc3ccccc3OC)O2)O1 (stereo partly specified)	0.636
CCN1C(=O)[C@H]2[C@@H]3C(=CC[C@H]2C1=O)C(=O)[C@H]1O[C@H]1[C@H]3O	-3.04
C[C@H]1CC[C@@H](C(=O)O)N[C@@H]1c1cccc(N2CCCC2=O)c1	0.149
CCOC(=O)CCN1C(=O)[C@H]2[C@H]3[C@H](O)[C@H](O)CC(=NO[C@@H]4O[C@H](CO)[C@@H](O)[C@H](O)[C@H]4O)[C@H]3CC[C@H]2C1=O	-0.359
O=C1C2=CC[C@H]3C(=O)N(Cc4ccccc4)C(=O)[C@H]3[C@H]2[C@H](O)[C@@H]2O[C@H]12	-3.28
CC(CCC(=O)OC[C@H]1O[C@H](C#Cc2ccccc2)C=C[C@@H]1Oc1ccc(C)cc1)=NO[C@@H](C)c1cc(-c2c(C)cc(C)cc2C)no1	-0.0941
CO[C@@H]1[C@H](O)CO[C@H]1C=Cc1ccccc1	0.018
COc1ccc(O[C@H]2C=C[C@@H](c3ccccc3)O[C@@H]2COC(=O)NCc2cccc3ccccc23)cc1	-1.23
